Screening data deposited in PubChem by several laboratories.
CD11b adhes enh: CD11b/CD18-fibrinogen binding enhancement; AID 1499; activation, % at 10 µM; P05107+P11215; 93,000 compounds, 0.07% hits; K562 CD11b/CD18 adhesion to fibrinogen, ATPlite luminescence;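 active = 10 µM primary screen giving 50% or more activity, confirmed by 40% or more on retest at that dose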
WNV NS2B-NS3 inh: blocks West Nile virus NS2B-NS3 protease activity; z-score (no concentration beside the values); 65,000 compounds, 0.18% hits; WNV NS2B-NS3 protease, fluorogenic substrate Ex360/Em465; stronger effect = lower value; P06935; AID 577; in the data active = z-score below about -3
Target sequence (P06935 1371-1501 limits assumed): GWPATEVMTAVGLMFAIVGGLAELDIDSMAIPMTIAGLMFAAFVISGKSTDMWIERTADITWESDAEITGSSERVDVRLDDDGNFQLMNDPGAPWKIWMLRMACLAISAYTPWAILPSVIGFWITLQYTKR
Target sequence (P06935 1502-1679 limits assumed): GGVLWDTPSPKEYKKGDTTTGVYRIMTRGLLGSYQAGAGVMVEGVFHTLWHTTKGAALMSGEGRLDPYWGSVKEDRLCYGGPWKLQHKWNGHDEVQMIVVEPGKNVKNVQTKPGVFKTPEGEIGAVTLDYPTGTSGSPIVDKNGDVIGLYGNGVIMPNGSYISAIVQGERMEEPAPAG
Mac1 fbg inh: blocks human CD11b/CD18 adhesion to fibrinogen | 93,000 compounds, 0.54% hits | inhibition, % at 10 µM | P05107+P11215 | K562 CD11b/CD18 adhesion to fibrinogen, ATPlite luminescence; Mn2+ added to activate the integrin | AID 1497;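 active = primary inhibition of 50% or more at 10 µM, then 40% or more on retest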
Numbers without * were called inactive; nt = no result shown. In the library only some 0.6% were active in any assay of this set; here they are far more common.

SMILES | CD11b adhes enh | WNV NS2B-NS3 inh | Mac1 fbg inh
COc1ccc(CCNc2nc(-c3sc(C)nc3C)cs2)cc1OC | -7 | nt | 60*
CCOc1ccc(S(=O)(=O)Nc2nc3ccccc3nc2Nc2ccc(N3CCOCC3)cc2)cc1 | 8 | nt | 68
CCN1CCN(CNC(=O)c2cnccn2)CC1 | 4 | -4.8* | -31
CCOC(=O)C(C(=O)Nc1ccc(C)cc1)C1CCCCC1 (configuration not stated) | -7 | nt | -24
O=C(CSc1nc2ccccc2o1)Nc1nc2ccccc2s1 | 83* | -1.1 | 9
CCCCCCn1c(NCC)nc2c1c(=O)n(C)c(=O)n2C | -7 | 1.4 | 73*
Cc1cccc(N2CCN(C(=O)CSCc3c(C)noc3C)CC2)c1C | -9 | -0.38 | 99*
COc1cc(CNCc2ccncc2)cc(Br)c1OCc1ccccc1F | -7 | nt | 62*
COc1ccccc1NC(=S)NC1CCC(CC2CCC(NC(=S)Nc3ccccc3OC)CC2)CC1 (configuration not stated) | 15 | nt | 40
FC(F)(F)c1nc(N2CCCC2)ncc1-c1nnnn1-c1ccc(Cl)cc1 | -5 | nt | 55*
COc1ccc(NC(=O)OCCn2c([N+](=O)[O-])cnc2C)cc1 | 10 | nt | -2
N#Cc1ccccc1NC(=O)Nc1cccc(Cl)c1 | 2 | -0.68 | -14
COC(=O)CSC1=C(C#N)C(c2ccc(C)cc2)C2=C(CCCC2=O)N1 (configuration not stated) | -5 | -5* | -5
CCOC(=O)c1c(C)[nH]c(C)c1C(=O)COC(=O)/C=C/c1cccc(F)c1 | -4 | nt | 4
Cc1ccc(/C=C/C(=O)C2C(=O)c3ccccc3C2=O)cc1 | -12 | nt | 95*
Cc1c(CN(C)C(=O)/C=C/c2ccc([N+](=O)[O-])cc2)cnn1C | 1 | nt | 1
Cc1cc(C(=O)Nc2sc3c(c2C#N)CCC(C(C)(C)C)C3)no1 (configuration not stated) | -7 | 2.2 | -23
C=CCNC(=S)NNC(=O)c1cccc(Br)c1 | -2 | nt | 6
CC/C(C)=N/Nc1cccc([N+](=O)[O-])c1 | 1 | nt | -8
CCc1nc(C)cn1S(=O)(=O)c1cc(C)c(OC)c(C)c1C | 3 | nt | 80*
CC(C)(C)C(=O)Nc1nc(=S)ss1 | -6 | nt | 66*
Cc1ccnc(NC2OC(=O)c3ccccc32)c1 (configuration not stated) | -4 | nt | 11
Cc1sc2ncnc(NCC3(N4CCOCC4)CCCCC3)c2c1C | 0 | nt | 52
COc1ccc(C2C(C#N)=C(N)Oc3c2c(C)nn3-c2ccccc2)cc1Cn1nc(C)c([N+](=O)[O-])c1C (configuration not stated) | 51* | nt | 11
COc1ccc(-n2c(SCC(=O)N3CCCC3)nc3c([nH]c4ccccc43)c2=O)cc1 | nt | -0.6 | nt
SMILES | CD11b adhes enh | WNV NS2B-NS3 inh | Mac1 fbg inh
N#CC1=C(c2ccccc2)N=P(N2CCOCC2)(N2CCOCC2)N=C1N1CCOCC1 | nt | 0.05 | nt
O=C(Nc1ccc(S(=O)(=O)N2CCOCC2)cc1)c1ccc(Cl)cc1 | nt | -0.4 | nt
Cc1cc(Br)c2nc3c(c(C(=O)O)c2c1)CCCCC3 | -5 | nt | 2
O=c1cc(NCc2ccccc2)nc2n1CCCS2 | nt | 0.08 | nt
COc1ccccc1/C=N/Nc1nncc2ccccc12 | 18 | nt | 15
CCCCN(CC)CCNC(=O)C1c2cc(OC)c(OC)cc2C(=O)N2CCc3ccccc3C12 (configuration not stated) | nt | -1.5 | nt
COc1ccc2cc(CN(CC3CCCO3)S(=O)(=O)c3ccccc3Cl)c(=O)[nH]c2c1 (configuration not stated) | 4 | nt | -8
CN1C(=O)/C(=C/c2ccc(-c3ccccc3[N+](=O)[O-])o2)SC1=Nc1ccc(Cl)c(C(=O)O)c1 | 3 | nt | 63
CCOC(=O)c1c(C)[nH]c(C)c1C(=O)COC(=O)c1cc2ccccc2cc1O | -4 | nt | 62*
CCn1nc(C)c(NS(=O)(=O)c2ccccc2)c1C | -2 | nt | -32
COc1ccc2c(c1)[nH]c1c(N3CCN(Cc4ccc5c(c4)OCO5)CC3)ncnc12 | -12 | -0.09 | 83*
O=C(c1ccco1)N(CCCN1CCOCC1)c1nc(-c2ccc(Cl)cc2)cs1 | 3 | -3.1* | -30
COC(=O)c1sc2nc(CN3CCN(c4cccc(C(F)(F)F)c4)CC3)[nH]c(=O)c2c1C | 0 | nt | -13
Cc1ccc(C)c(N2CCN(C(=O)c3cc4ccccc4oc3=O)CC2)c1 | 2 | 0.49 | -5
CCOC(=O)N1CCN(C(=O)C2CCCN(Cc3nc(-c4ccc(Cl)cc4)oc3C)C2)CC1 (configuration not stated) | -6 | 0.2 | 70*
COc1ccc(CCN(C)Cc2ccc(OC)c(OCc3ccccc3)c2)cc1OC | -3 | nt | -2
CCN1CCN(C(=S)c2ccc([N+](=O)[O-])cc2)CC1 | 4 | nt | -14
O=C1CCCN1CCC1CCN(C2CC(=O)N(Cc3ccc(N4CCCC4=O)cc3)C2=O)CC1 (configuration not stated) | -4 | -1.3 | -5
CC(C)CC(=O)n1sc(NC(=O)c2ccccc2)nc1=O | -7 | nt | 55*
Cn1cc([N+](=O)[O-])c(C(=O)Nc2cc(Oc3cccnc3)cc([N+](=O)[O-])c2)n1 | 2 | nt | 0
Cc1cc(C)c2nc3s/c(=C/c4ccccc4)c(=O)n3c2c1 | -5 | nt | 57*
CCOc1cc(CNCCO)cc(Br)c1OCc1ccccc1Cl | -7 | nt | 74*
COc1ccc(NC(=O)CN(C)C2CCCCC2)c([N+](=O)[O-])c1 | -3 | nt | 5
CN1c2ccccc2C(O)=C(C(=S)Nc2ccc(F)c(Cl)c2)S1(=O)=O | -10 | nt | 84*
COc1ccccc1-c1nc2n(n1)C(c1ccccc1Cl)C(C(N)=O)=C(C)N2 (configuration not stated) | -3 | -0.41 | 3
SMILES | CD11b adhes enh | WNV NS2B-NS3 inh | Mac1 fbg inh
COc1ccc(OC)c(C2C(C(N)=O)=C(C)Nc3nc(-c4cccc(Cl)c4)nn32)c1 (configuration not stated) | -1 | -4.8* | 11
c1cn(CCCNc2ncnc3sc4c(c23)CCC4)cn1 | -2 | -0.01 | 0
NC(=O)[C@H](Cc1cc2ccccc2s1)NC(=O)[C@@H]1CC2(CC(c3cccc(NC(=O)[C@@H]4CCC(=O)N4)c3)=NO2)CN1C(=O)c1ccccc1 (some centres not stated) | 8 | nt | -5
CCC(C)c1ccc(OCCCCN2CCOCC2)cc1 (configuration not stated) | 0 | nt | -25
CSc1cccc(NC(=O)Nc2ccccc2)c1 | 3 | 2 | -20
COc1cnc(N(C)C)nc1Sc1cccc(Cl)c1 | 3 | nt | -4
CCNC(=O)c1sc(-c2ccccc2)nc1C | -2 | -1.7 | -6
O=C(Nc1ccc(-n2nncc2-c2ccco2)cc1)c1cccc(F)c1 | 1 | -2 | -32
CC1CCC(C(C)C)C(OC(=O)CSc2n[nH]c(=O)[nH]c2=O)C1 (configuration not stated) | -2 | 0.45 | 12
Cc1ccc(S(=O)(=O)N2CCC[C@H]2C(=O)OC(C)C(=O)Nc2ncc(Cl)cc2Cl)cc1 (some centres not stated) | 6 | nt | -12
